Source: PubChem
Shown are actives, neighbours in structure and some others; about 3.5% of the full set was active somewhere.
mHTT-CaM PPI inh: inhibitors of human mutant huntingtin-calmodulin interaction. inhibition, % at 15 µM. P42858. actives 3.6% (n = 190,000). AlphaScreen His-mHTT/GST-CaM binding, luminescence;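 also: 0% = both proteins with DMSO and 100% = one protein alone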
Pf apPOL inh: Pf-apPOL DNA polymerase inhibition. AID 1794808. inhibition, % at 10 µM. Recombinant Pf-apPOL, molecular beacon fluorescence, 1.5 h. actives 0.25% (n = 210,000)
An asterisk follows results filed as active; nt = no result shown. Rule as the data show it: active = inhibition above about 50%; inactive = the rest.

SMILES	mHTT-CaM PPI inh	Pf apPOL inh
CC(C)CC(C(O)=C(C#N)c1nc2ccccc2[nH]1)N1C(=O)c2ccccc2C1=O (configuration not stated)	92.4*	-4.1
O=C1c2ccccc2C(=O)c2c1cccc2S(=O)(=O)Nc1ccc(Cl)cc1	70.0*	-2.9
O=C1CC(c2noc(C3CC3)n2)CN1c1ccc(F)cc1 (configuration not stated)	-2.9	-3.4
Cc1ccc(C(NC(=O)c2ccccc2)c2ccc3cccnc3c2O)cc1 (configuration not stated)	100.0*	-3.2
NC(=NOC(=O)c1ncc(C(F)(F)F)cc1Cl)c1ccc(C(F)(F)F)cn1	nt	1.9
O=C(c1cccc(C(F)(F)F)c1)N1CCC(c2ccccc2)C1 (configuration not stated)	-7.7	-6.8
O=C(NCC1CCCO1)C1c2ccccc2C(=O)N1Cc1ccc(F)cc1Cl (configuration not stated)	-4.0	-6.0
O=C(c1cc2ccccc2[nH]1)N1CCC2(CC1)NC(=O)N(Cc1ccc(F)cc1)C2=O	70.2*	-3.4
Cc1cccc(CNC(=O)CCC(=O)N2CC3CCCN3c3ccccc32)c1 (configuration not stated)	40.6	-6.6
COc1ccc(NC(=O)C2CC(c3ccc(OC)c(OC)c3)=NO2)cc1OC (configuration not stated)	29.8	-4.3
Cc1cccc(-c2nnc(C)c(N3CCc4ccccc4C3)n2)c1	99.9*	-1.3
Cc1ccc(N2C(=O)CC(N3CCc4ccccc4C3)C2=O)cc1C (configuration not stated)	0.3	-8.8
c1cc2c(cc1C13CC4CC(CC(C4)C1)C3)c1c3n2CCNC3CCC1 (configuration not stated)	99.9*	nt
COc1cc(C=C2C(=O)c3ccccc3C2=O)ccc1OCc1ccc(C(=O)O)cc1	6.0	3.4
CN(C)c1ccc(-c2nc3ccc(N)cc3[nH]2)cc1	56.0*	-74.5
CC(C)(C)c1ccc(C(=O)NCCCn2ncccc2=O)cc1	-11.7	-9.7
O=C(CS(=O)(=O)c1ccc(Cl)cc1)Nc1ccc2scnc2c1	-2.8	-5.4
O=C(C1CCN(c2ccc3ccccc3c2)C1=O)N1CCN(Cc2ccccc2)CC1 (configuration not stated)	54.1*	-1.1
COc1ccc(N2CCN(C(=O)c3ccccc3C)C(C)C2=O)c(OC)c1 (configuration not stated)	0.0	-0.6
CC(=O)NC(c1cccs1)c1ccc2cccnc2c1O (configuration not stated)	100.0*	2.2
COc1cccc(C2CC(c3cc(C)ccc3C)=NN2C(=O)CN2CCOCC2)c1 (configuration not stated)	46.9	-8.0
O=C(NCCc1cccs1)C1Cc2ccccc2N2CCN(c3ccccc3)CC12 (configuration not stated)	94.7*	-3.5
FC(F)(F)c1cccc(Cc2cccc(C(F)(F)F)c2)c1	nt	-0.1
Cc1cc(Cl)ccc1NC(=O)C1CCCN(c2cnc3nccnc3c2)C1 (configuration not stated)	0.4	-0.5
COC(OC)c1ccc2c(N)c(C(=O)Nc3ccc(C(F)(F)F)cc3)sc2n1	nt	-2.9
SMILES	mHTT-CaM PPI inh	Pf apPOL inh
CCOc1ccc(-c2n[nH]c(C)c2-c2ccc(F)cc2)c(O)c1	24.0	0.8
Cc1ccc(CNC(=O)C2(C)CCCN(C(=O)NCC(C)C)C2)cc1 (configuration not stated)	-8.5	-8.1
Cc1ccc(C=CS(=O)(=O)NCCn2nc(-c3cccnc3)ccc2=O)cc1	-11.0	0.3
COc1ccccc1N1CCN(C(=O)C2CCCc3c2[nH]c2ccccc32)CC1 (configuration not stated)	58.8*	5.7
CCCCNc1nc2ccncc2n(Cc2ccccc2)c1=O	-2.1	-6.3
CC1CCCCC1N1C(=O)c2ccccc2C1C(=O)NC1CCCCC1 (configuration not stated)	52.0*	-3.4
COc1ccc(-c2cn3c(n2)c(=C2CCCN2)c(=O)n3-c2ccccc2)cc1	63.0*	-6.8
Cc1ccc(-n2nc3c(c2NC(=O)c2ccco2)CSC3)c(C)c1	52.0*	-9.8
O=C1S/C(=C\c2ccccc2F)C(=O)N1CNc1cccc(F)c1	-4.0	-0.3
O=C(Cc1ccc(F)cc1)N1CCCC1c1nc(-c2cccc(Cl)c2)no1 (configuration not stated)	19.9	-1.6
O=C(Nc1ccc2c(c1)OCCO2)C1CCCN(c2cnn(Cc3ccccc3)c(=O)c2)C1 (configuration not stated)	34.5	-4.0
O=C(NNC(=O)c1ccc(Cl)cc1)C(=O)NNC(=O)c1ccc(Cl)cc1	nt	90.4*
Cc1cn(-c2ccc(CNC(=O)c3ccsc3)cc2)cn1	26.9	-1.6
CCc1nc(-c2cccnc2N2CCCC(C(=O)NCCC(C)C)C2)no1 (configuration not stated)	5.0	-2.1
O=[N+]([O-])c1cc(Cc2ccccc2)ccc1O	25.9	7.1
CC1CC(Nc2ccccc2)c2ccccc2N1 (configuration not stated)	18.6	-1.6
O=C(OC1OC2COC(=O)c3cc(O)c(O)c(O)c3-c3c(cc(O)c(O)c3O)C(=O)OC(C2O)C1O)c1cc(O)c(O)c(O)c1 (configuration not stated)	nt	99.0*
Cc1noc(C2CN(C(=O)Nc3cccc(F)c3C)CC23CCOCC3)n1 (configuration not stated)	-1.1	-4.4
Cc1nn(-c2ccc(C(=O)N3CCN(c4ccccn4)CC3)cc2)c2c1C(=O)CCC2	13.5	1.1
CCOc1ccc(NC(=O)c2nnn(-c3cc(C)cc(C)c3)c2N)cc1	10.0	-1.5
COc1cc(/C=C2\C(=O)NN(c3ccc(C)c(C)c3)C2=O)cc(Cl)c1OC	58.0*	-6.5
CCC(=O)NCc1csc(C2CCN(C(=O)c3ccc(N(C)C)cc3)CC2)n1	-6.3	-3.4
COc1ccc(OC)c(CNC(=O)c2cc3n(n2)CCCN(Cc2ccccc2)C3=O)c1	6.8	-7.7
COc1cc(-c2cc(C(=O)N3CCNC(=O)C3)[nH]n2)cc(OC)c1OC	-10.2	1.9
CCOc1ccc2c(c1)C(=O)c1cc(OCC(=O)O)ccc1-2	2.0	-0.8
SMILES	mHTT-CaM PPI inh	Pf apPOL inh
COc1ccccc1C(=O)N1CCN(C(=O)C(c2ccccc2)c2ccccc2)CC1	20.7	-9.6
CC1=C(C(=O)Nc2ccc(C)cc2)C2(CCC(C)CC2)OC1=O (configuration not stated)	7.0	-0.3
Cc1ccc(-c2csc(=Nc3ccccc3)n2CCCN(C)C)cc1	73.0*	3.6
Cc1ccc(Nc2cc(-n3ccnc3)ncn2)cc1	-11.2	-3.7
Cc1ccccc1/C=C1/SC(=Nc2ccccc2)NC1=O	48.0	-1.3
CCC(C)Nc1ccc(-c2nc(-c3cccc(F)c3)no2)cn1 (configuration not stated)	-13.4	-1.1
COc1cccc(C2CC(=O)Nc3n[nH]c(-c4ccc(Cl)cc4)c32)c1 (configuration not stated)	34.3	3.1
O=C(Nc1ccc2oc(Cc3ccc(Cl)cc3)nc2c1)c1cccc([N+](=O)[O-])c1	12.0	-5.6
COCCNC(=O)c1cnn2c(C)c(Cc3cccc(Br)c3)c(C)nc12	63.0*	-9.4
O=C1NC(=O)c2cc(N3Cc4ccccc4C3)ccc21	78.9*	-2.3
COc1ccccc1C1=NN(C(=O)CN2CCOCC2)C(c2ccccc2Cl)C1 (configuration not stated)	38.3	-3.5
Cc1ccc(S(=O)(=O)Nc2ccc(Nc3ccc(-n4cccn4)nn3)cc2)c(C)c1	100.0*	-1.5
CCC1CN2C=NC(N3CCN(C(=O)Nc4ccccc4Cl)CC3)=CC2=N1 (configuration not stated)	-4.4	-3.8
COc1ccc(N2CC(c3nnc(NC(=O)Cc4ccc(F)cc4)o3)CC2=O)cc1 (configuration not stated)	72.9*	-1.2
COc1ccc(-c2csc(Nc3ccc(NC(C)=O)cc3)n2)cc1OC	49.0	-1.2
Cc1cccc(NC(=O)C2CCN(c3ncc(-c4ccccc4)cn3)CC2)c1	-8.0	0.7
CC(CCc1ccccc1)NC(=O)c1csc2c1CCCC2 (configuration not stated)	-8.6	-0.5
Cc1nnsc1C(=O)N1CCN(c2ccc(F)cc2)CC1	nt	2.8
COc1ccc(/C=C2\C=C(c3ccccc3)N(c3cccc(C(=O)O)c3)C2=O)cc1	25.0	-5.2
O=C(Nc1cccc(C(F)(F)F)c1)c1cc(Br)ccc1Cl	-38.0	-11.3
